Screening data deposited in PubChem by several laboratories.
In the library only some 1.4% were active in any assay of this set; here they are far more common.
HSV replic up = increases HSV replication in cells. maximum fold increase. HSV replication augmentation in cells, fold increase. 220,000 compounds, 0.005% hits; in the data active = maximum fold increase above about 1.5; tested in PC3 cells
MIN6 prolif = MIN6 beta-cell proliferation induction; AID 2380; MIN6 cells proliferation, ATPlite luminescence, 48 h; cells starved in 0.2% serum; 100% = growth in 10% serum; 330,000 compounds, 0.29% hits; proliferation, % at 10 µM;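 active = compounds whose signal lies at least 3.5 SD above the mean of all wells on their plate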
Yeast superoxide = lowers age-related superoxide in aged yeast cells; S. cerevisiae aged cells, superoxide DHE fluorescence; stronger effect = lower value; superoxide response (% of plate mean), % at 10 µM; 330,000 compounds, 0.18% hits; AID 2690;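 active = superoxide response under a set limit, about three screen SD below normal, cut at about 65% in these data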;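 also: yeast aged for seven days with compound at 30 °C before DHE staining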
Cardio protect = myocardial damage modulation in H9c2 cells | 360,000 compounds, 0.63% hits | H9c2 cardiomyocytes, H2O2 injury protection, ATPLite, 2 h | protection from H2O2 cell death, % at 20 µM | AID 588492;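 active = compounds giving at least 50% protection of heart cells from peroxide-induced death in the single-dose screen, raw or plate-pattern-corrected value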
V-ATPase pHluor = regulators of yeast V-ATPase proton transport | 350,000 compounds, 0.37% hits | S. cerevisiae, pHLuorin cytosolic pH fluorescence | AID 504577 | response, % at 10 µM; in the data active = response mostly above about 7.3%, no sharp cut-off; inactive = mostly below about 5.4%; also: actives read high
pCIP destab = lowers stability of the mouse p/CIP coactivator protein; decrease of EGFP signal, % at 10 µM; 290,000 compounds, 0.01% hits; AID 1984; F442A p/CIP-EGFP cells, EGFP fluorescence, 16 h; Q05BA5;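 active = EGFP signal decrease of at least 30% at 10 µM or well 3 SD below plate mean, unless failing retest; inactive = the rest, including hits failing retest or dose response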
Superoxide pick = yeast aging superoxide inhibition, cherry pick confirmation; shares compounds with Yeast superoxide; S. cerevisiae aging, superoxide DHE fluorescence; stronger effect = lower value; superoxide response (% of plate), % at 10 µM; 850 compounds, 1% hits;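 active = superoxide signal below 65% of the plate average of sample wells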;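 also: cells aged with compound for 7 days at 30 degrees C before staining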
DHE fluor count = counter-screen for compounds affecting DHE oxidation and fluorescence in yeast; AID 435000; fluorescence response, % at 10 µM; 850 tested, under 10 active; shares compounds with Yeast superoxide; S. cerevisiae BY4741, flow cytometry; stronger effect = lower value;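 active = fluorescence response below 15%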;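 also: lower means stronger quenching of DHE signal or ROS scavenging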
Hits are given with their value; – = inactive; · = not tested or not shown.

SMILES	HSV replic up	MIN6 prolif	Yeast superoxide	Cardio protect	V-ATPase pHluor	pCIP destab	Superoxide pick	DHE fluor count
CCOC(=O)CC(NC(=O)Cn1nnc(-c2ccccc2Cl)n1)c1ccc(OC)cc1 (configuration not stated)	–	–	–	–	–	–	·	·
O=C(Nc1ccc2oc(-c3cccnc3)nc2c1)c1ccc(Br)o1	–	–	–	–	–	–	·	·
CCOC(=O)CSc1nc2ccc(Nc3nc(N4CCOCC4)nc(N4CCOCC4)n3)cc2s1	–	–	–	–	–	–	·	·
C/C(CCc1ccc2c(c1)OCO2)=N\N=C1\NC(=O)CC(C(=O)Nc2ccc(Cl)cc2)S1 (configuration not stated)	–	–	–	–	–	–	·	·
O=c1[nH]c2ccccc2cc1CN(Cc1cccnc1)S(=O)(=O)c1ccc(Cl)cc1	·	–	65	–	–	–	–	–
CN(C)C(=O)NC(O)C(Cl)Cl (configuration not stated)	–	–	–	·	·	–	·	·
O=C(CN1CCN(c2ccccc2F)CC1)c1ccc2cc[nH]c2c1	·	–	63	–	–	–	–	–
CC(=O)CSc1nc2ccc(Nc3nc(N4CCOCC4)nc(N4CCOCC4)n3)cc2s1	–	–	60	–	–	–	–	–
COc1cccc(NS(=O)(=O)c2c(C)cc(C)cc2C)c1	–	–	–	–	–	–	–	–
CCCCC(=O)NC1(C(F)(F)F)NC(=O)N(C)C1=O (configuration not stated)	–	–	–	–	–	–	·	·
CCc1nnc(NC(=O)c2ccc(S(=O)(=O)N3CCCC(C)C3)cc2)o1 (configuration not stated)	·	–	64.2	–	–	–	–	–
CNCCCOc1cccc(Oc2ccccc2)c1	–	–	–	–	–	–	·	·
COc1ccc(-c2noc(COc3ccc4c(c3)OCO4)n2)cc1	–	–	–	–	–	–	·	·
Cc1cc(NC(=O)CN2CCN(c3ccccn3)CC2)ccc1Br	·	–	–	–	–	–	–	–
CCOC(=O)C1=C[C@@H](c2ccccc2)N(S(=O)(=O)c2ccc(C)cc2)[C@H]1c1cccc(Cl)c1	·	·	·	–	·	·	·	·
O=S(=O)(Nc1ccccn1)c1cnc(Cl)c(Br)c1	–	–	–	–	–	–	·	·
O=C(O)c1ccc(Nc2nc(-c3ccc([N+](=O)[O-])cc3)nc3ccccc23)cc1	·	–	–	–	–	–	·	·
COC(=O)c1cc(Br)c(=O)n(-c2ccccn2)c1	–	–	–	–	–	–	·	·
Cc1cccc(CN2C(=O)CCSc3ccc(Cl)cc32)c1	–	–	65	–	–	–	–	–
COc1cccc(N2CCN(C(=O)c3cc(-c4ccccc4)nc4c3cnn4C(C)C)CC2)c1	·	–	–	–	–	·	·	·
CC1CC(C)(C)NC(=S)N1CC(=O)NCc1ccc2c(c1)OCO2 (configuration not stated)	–	–	–	–	–	–	·	·
CC(C)CCn1c(S(=O)(=O)O)nc2ccccc21	–	–	–	–	·	–	·	·
CCOC(=O)C1(C)CCCCCN1C(=O)c1csnn1 (configuration not stated)	·	·	·	–	·	·	·	·
C=CS(=O)(=O)N(Cc1ccccc1Br)[C@H](CO)CC(C)C	·	·	·	–	–	·	·	·
O=C(Cn1cnc2ccccc21)N/N=C/c1ccccn1	–	–	21	–	–	–	–	–
SMILES	HSV replic up	MIN6 prolif	Yeast superoxide	Cardio protect	V-ATPase pHluor	pCIP destab	Superoxide pick	DHE fluor count
CCOc1ccc2nc(NC(=O)C3CCN(C(=O)c4ccco4)CC3)sc2c1	·	–	–	–	–	–	·	·
CCOc1ccc(NC(=O)CCn2nc(C)c(S(=O)(=O)N3CCCCC3)c2C)cc1	·	–	58	–	–	–	–	–
CCCn1c2ccccc2c2cc(C(=O)O)ccc21	·	–	–	–	–	–	–	–
O=C(Nc1ccc(N2CCN(C(=O)c3ccc(Cl)cc3)CC2)cc1)c1cccnc1	–	–	–	–	–	–	·	·
CCOc1ccccc1NC(=O)COC(=O)C(CC(C)C)N1C(=O)C2CC=CCC2C1=O (configuration not stated)	–	–	65	–	–	–	–	–
C=CCc1ccc(OCCOCCOc2ccc(C)cc2[N+](=O)[O-])c(OC)c1	–	–	–	–	–	–	·	·
COc1cc(C2NC(=O)NC(C)=C2C(=O)OCc2ccc(C)cc2)cc(OC)c1OC (configuration not stated)	·	–	–	–	–	–	·	·
CCOC(=O)NC(=O)/C(C#N)=N/Nc1ccc(F)cc1	–	–	–	–	–	–	–	–
